SMILES strings stand for the structures. Several values for one entry are separate records, joined by “and”; a condition that tells them apart may be missing. Equal values may be shown once. This is part of a sample that, as a whole, favours compounds with a hit. Of some 79,000 tested, about 15% had one in any assay. Unmarked numbers belong to inactive results. Activity calls are given as the source filed them. No stated cut-off is given here; in the data, active means growth inhibition above about 70%; inactive means the rest.

The assay in a line: NCI Yeast Anticancer Drug Screen. Data for the sgs1 mgt1 strain (AID 161).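 Further: 0% = growth of cultures given vehicle only.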 The note with it: S. cerevisiae sgs1 mgt1 strain, at 50.0 µM, stronger effect = higher value. The gist of the method:
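Read-out: growth inhibition vs vehicle controls. Cells: mutant yeast strain deficient in DNA damage repair.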
As to `O=C(c1ccccc1)C1C(C(=O)c2ccccc2)N1Cc1ccccc1` (stereo not given), the growth inhibition was 3.8% and -9.95%. The value for `CCC1CN2CCc3cc(OC)c(OC)cc3C2CC1CC1c2cc(OC)c(OC)cc2CCN1C(=O)C(N)Cc1ccccc1` (stereo not given) was -2.3%; that for `COc1cc(C(CC(C)=O)c2cc3c(cc2OC(C)=O)OCO3)cc(OC)c1OC` (stereo not given) was -0.9%. As for `CN(C)NP(c1ccccc1)c1ccccc1`, the figure is -5.95%; as for `OCC(O)C(O)C(O)C1C[O][Sb][O]1` (stereo not given), 7.85%; as for `Nc1ccc(/C=C/C(=O)Nc2ccc(S(=O)(=O)F)cc2)cc1`, 21.1%. As for `[Cl][Hg][c]1ccccc1N=Nc1ccccc1I`, the figure is 99.2% (active); as for `CC1CCCN(C(c2ccccc2)C(O)c2ccccc2)C1` (stereo not given), 13.2%. On to `CCN1C[C@]2(COC)[C@H](O)C[C@H](OC)[C@]34C1[C@H]([C@H](OC)[C@H]23)[C@]1(OC(C)=O)[C@H]2[C@@H](OC(=O)c3ccccc3)[C@](O)(C[C@H]24)[C@@H](OC)[C@@H]1O`, for which the growth inhibition was 5.8%. The value for `[Cl][Tl]` was 9.5%; that for `CCCCOP(=O)(NCCOC)OCCCC` was -3.1%. Take `CC(C)(O)C1=CC23CC(C)(C(=O)O)C4CCCCC4(C)C2CC1OO3` (stereo not given): the growth inhibition was 32%. As for `O=[Te]=O`, the figure is 17.4%; as for `Cc1cnc2ncn(Cc3c[nH]c(=O)[nH]c3=O)c(=O)c2c1`, -8%. As for `CCOP(=O)(OCC)Oc1cc(C)c(SC)c(C)c1`, the figure is -0.6%; as for `CC(Cl)C(=O)OC(C)(C)Cl` (stereo not given), 11.7%; as for `O=C(O)CP(=O)(O)O`, -21.1% and 1.75%. The value for `CCOP(=O)(OCC)c1cc2cc(O)ccc2oc1=O` was -32.2%. Turning to `C[N+](C)(C)NP(=O)(N[N+](C)(C)C)Oc1ccccc1`, the growth inhibition was -10.7%. For the compound `OC(CN(C1CCCCC1)C1CCCCC1)c1ccc(Cl)c(Cl)c1` (stereo not given), the growth inhibition is -14.4%. For the compound `C#CC1(O)CCC(C(C)(C)C)CC1` (stereo not given), the growth inhibition is -7.35% and -4.35% and -1.95%.

For `CC1(C)C=C(NC(=O)N2CC2)C(C)(C)N1O`, the growth inhibition is -2%.

Take `CC(=O)OC1(C#N)CC2OC1C1NC21` (stereo not given): the growth inhibition is 18.4%.

As for `Cc1ccc(S(=O)(=O)NNP(Br)(c2ccccc2)(c2ccccc2)c2ccccc2)cc1`, the growth inhibition is 5.7%.

As for `Cc1cccc(-n2c(C)nc3ccccc3c2=O)c1C`, the growth inhibition is -3.35%. Take `O=c1c2ccccc2sc2c1c(N(CCCl)CCCl)cc1ccccc12`: the growth inhibition was 20.1%. As for `Oc1cccc2cccnc12.[Cr]`, the figure is -7.65%; as for `O=C1NC2(CCCCC2)C(=O)N1CCCCCN(CCCl)CCCl`, 2.1%.

In the case of `CC1c2[nH]c3ccccc3c2CCN1C` (stereo not given), the growth inhibition is 7.8%. The value for `CC1(C)N=C(N)N=C(N)N1c1ccc(CCCCc2ccccc2S(=O)(=O)F)c(Cl)c1` was 99.7% (active); that for `S=c1[nH]c2ccccc2[nH]1.[Zn+2]` was 18.2%. The value for `O=S1(N2CC2)=NP(N2CC2)(N2CC2)=NP(N2CC2)(N2CC2)=N1` (stereo not given) was -16.8%.

Turning to `Nc1cccc2scnc12` (tested in a mixture with another compound), the growth inhibition was 29.7%. For `C[N+](C)(C)CC1CCCCCCCCCCC1=O` (stereo not given), the growth inhibition was -25.2%. In the case of `O=C1CC(c2ccccc2)n2cccc21` (stereo not given), the growth inhibition is 4.85%. With `c1ccc(-c2ccc([As](c3ccccc3)c3ccccc3)cc2)cc1`, the growth inhibition was 19.6%. The value for `NC(Cc1cc([N+](=O)[O-])ccc1CN(CCCl)CCCl)C(=O)O` (stereo not given) was 42%; that for `CSCC(NP1(=O)SC(NN=C(C)C)=NC1(C)C)C(=O)O` (stereo not given) was -26.5%; that for `N#C[CH2][Sn]([I])([c]1ccccc1)[c]1ccccc1` was 1.15%. As for `COc1ccc(CC(N)c2ccccc2)cc1` (stereo not given), the figure is 6.4%.

The record behind these values is PubChem BioAssay (NCI).
